Screens as filed in PubChem BioAssay.
Tau fil binding: tau filament binding; AID 596; Potency, µM (titrated, usually from 57.1 µM); recombinant tau filaments, thioflavin S fluorescence, 15 h; filaments grown with octadecylsulfate alongside compound; 71,000 compounds, 2% hits;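 note: actives lower thioflavin S fluorescence by blocking filaments or displacing dye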
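Quantitative HTS: thioflavine S signal from ODS-induced tau filaments, excited at 450 nm, emission 510 nm. Conditions: 1 uM tau, 30 uM ODS, 15 h at 37 C, pH 7.4.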
ALOX15 inhib: 15-hLO (ALOX15) enzyme inhibition; P16050; purified 15hLO-1, xylenol orange hydroperoxide absorbance; Potency, µM (doses to about 57.1 µM), hits mostly inhibitors; 74,000 compounds, 1.4% hits; AID 887; note: nearly all actives have a fitted effect of over 55% in size
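Readout: Fe(III)-xylenol orange absorbance, 573-to-405 nm ratio as reaction progress. Enzyme 40 nM purified human 15hLO-1, substrate 50 uM arachidonic acid, 6 min RT after 15 min compound preincubation; Hepes pH 7.5 buffer with Triton X-100.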
PK Bst: alters activity of Bacillus stearothermophilus pyruvate kinase; Potency, µM; 51,000 compounds, 1.2% hits; purified pyruvate kinase, luminescence ATP production; ribose 5-phosphate activator present at AC10; in the data active = potency below about 11 µM; inconclusive = mostly about 12 µM to 25 µM;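 the screen sought inhibitors and activators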
FLuc inh: inhibitors of firefly luciferase | 72,000 compounds, 2.2% hits | purified firefly luciferase, luminescence, 8 min | Potency, µM (top dose mostly 57.1 µM), usual class: inhibitors; note: nearly all actives have a fitted effect of over 40% in size
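Firefly luciferase (PKLight detection mix) with 10 uM ATP in pH 7.2 imidazole buffer (KCl, MgCl2, Tween 20, BSA). Compounds tested across a concentration series (qHTS). Luminescence read after 8 min at ambient temperature.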
TSHR agonist: activates the human thyroid stimulating hormone receptor. P16473. HEK293-CNG-TSHR cells (CNG channel as cAMP sensor), membrane potential dye, cAMP. Potency, µM (titrated, usually from 57.1 µM), hits mostly activators. 73,000 compounds, 0.48% hits; active = well fitted activation curve with a large enough effect in the main read-out, with a control signal flat, not every such curve was filed as active; inconclusive = small, poorly fitted or top-dose-only effect, or a change in a side signal; inactive = no such curve, though single readings can be large or run the other way; reference of the percent scale not stated here;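 note: the control signal comes from parental cells without the receptor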
Target sequence (P16473 whole entry, looked up): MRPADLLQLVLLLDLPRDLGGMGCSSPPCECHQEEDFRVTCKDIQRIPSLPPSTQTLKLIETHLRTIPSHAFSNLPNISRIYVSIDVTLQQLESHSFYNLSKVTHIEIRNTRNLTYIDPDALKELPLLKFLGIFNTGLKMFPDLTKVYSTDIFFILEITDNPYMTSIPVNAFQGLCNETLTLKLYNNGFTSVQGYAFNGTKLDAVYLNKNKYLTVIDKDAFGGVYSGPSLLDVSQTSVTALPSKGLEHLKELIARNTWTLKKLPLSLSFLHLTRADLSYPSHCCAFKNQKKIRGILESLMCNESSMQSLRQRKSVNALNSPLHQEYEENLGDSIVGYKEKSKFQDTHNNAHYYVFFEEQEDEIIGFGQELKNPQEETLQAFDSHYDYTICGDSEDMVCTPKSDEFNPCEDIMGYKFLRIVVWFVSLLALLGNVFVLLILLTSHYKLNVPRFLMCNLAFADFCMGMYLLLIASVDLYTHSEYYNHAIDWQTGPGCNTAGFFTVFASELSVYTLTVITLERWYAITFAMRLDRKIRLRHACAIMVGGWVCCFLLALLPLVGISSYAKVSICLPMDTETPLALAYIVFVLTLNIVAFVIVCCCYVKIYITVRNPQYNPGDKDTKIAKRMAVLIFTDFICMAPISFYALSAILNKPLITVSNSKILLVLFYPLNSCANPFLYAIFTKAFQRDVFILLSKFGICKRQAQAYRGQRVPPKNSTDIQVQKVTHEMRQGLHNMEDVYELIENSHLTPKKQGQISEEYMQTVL
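HEK 293 cells stably expressing TSHR and a modified CNG channel, with CNG-only parental cells as counterscreen, were preloaded 60 min at room temperature with membrane potential dye containing 100 uM RO 20-1724. Compound exposure was 30 min, and depolarization was read as fluorescence at 590 nm.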
HEK293 cAMP ctrl: raises cAMP in parental HEK293 cells, TSHR agonist counter-screen; parental HEK293 CNG cAMP sensor, membrane potential fluorescence; Potency, µM (top dose mostly 57.1 µM), actives largely listed as activators; 73,000 compounds, 2.5% hits; AID 938; note: nearly all actives have a fitted effect of over 55% in size
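Parental HEK 293 cells stably expressing a cAMP-gated CNG channel were loaded with membrane potential dye containing 100 uM RO 20-1724 for 60 min. Compound added for 30 min; depolarization read as fluorescence intensity at 590 nm.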
Hits are given with their value; 0 = inactive; ? = inconclusive; - = no result shown; ! = not active in a repeat; [ ] = dose if it differs, or a comment. Hits are enriched below; roughly 7.8% of the tested compounds scored in any of these assays. Unless noted, calls come from the whole dose curve; as a rule, active = well fitted curve in the direction sought with a large enough effect; inconclusive = small, poorly fitted or top-dose-only effect, or another doubt; inactive = no such curve, though single readings can be large; an effect the other way counts as inactive or inconclusive.

SMILES	Tau fil binding	ALOX15 inhib	PK Bst	FLuc inh	TSHR agonist	HEK293 cAMP ctrl
CS(=O)(=O)Nc1cccc(-c2nccc(-n3ccnc3)n2)c1	0	20µM	-	0[2.29 µM]	0	0
CN(C)Cc1cc(C(C)(C)C)ccc1-c1ccc(C(C)(C)C)cc1CN(C)C	0[11.4 µM]	0[11.4 µM]	-	0[11.4 µM]	0[11.4 µM]	0[11.4 µM]
CC1(C)CC(=O)C2=C(C1)NC(SCC(=O)Nc1ccccc1)=C(C#N)C2c1ccco1 (stereo not drawn)	13µM	0	0	0	?	16µM
CCOC(=O)c1sc(NC(=O)c2ccc(Br)o2)cc1C	0	?	6.37	5.01µM	0[11.4 µM]	0
CCc1ccc(C(=O)COC(=O)CNC(=O)c2ccco2)cc1	0[11.4 µM]	?	-	0	0[11.4 µM]	0[11.4 µM]
c1csc(CNc2ccnc(-c3ccoc3)n2)c1	0	20µM	-	0[2.29 µM]	0	0
O=C(c1cccc(F)c1)N1CCC2(CC1)CN(C(c1ccccc1)c1ccccc1)C2	0	0	-	0[11.4 µM]	0	0
Cc1ccc(C(=O)Nc2ccc(Cl)cn2)cc1	0	0	9.1	6.3µM	?	?
O=C(O)[C@H]1CN[C@H](C(=O)O)C1	40µM	?	-	0	0	0
Brc1ccc(CSc2nnc(-c3cnccn3)n2Cc2ccco2)cc1	0	0	0	0	?	20µM
CN(CC(=O)Nc1ccc2c(c1)OCCO2)S(=O)(=O)c1cccc2cccnc12	0	0	-	0	0	0
CC[C@H](/C=C/[C@@H](C)[C@H]1CC[C@H]2C3CC=C4C[C@@H](O)CC[C@]4(C)C3CC[C@]12C)C(C)C (stereo partly drawn)	-	0	-	-	-	-
O=C(Nc1ccc(Cl)cc1)N1CCN(c2ccc3nnc(-c4ccc(F)cc4)n3n2)CC1	-	0	-	-	?	25µM
c1ccc(-c2csc(-c3nc4ccccc4[nH]3)n2)cc1	-	7.9µM	-	-	-	-
COc1ccc(-c2cc(=O)c3c(OC(C)=O)cc(OC(C)=O)cc3o2)cc1	-	0	-	-	-	-
COc1cc2c(cc1OC)-c1cc(Nc3ccc4c(c3)OCCO4)nc(=O)n1CC2	?	0	-	?	-	0
COC(=O)N1CCC[C@@]2(CCN(C(=O)Nc3ccc(OC)cc3)C2)C1	0	0	-	0[11.4 µM]	0	0
Cc1ccccc1CS(=O)(=O)Cc1ccc(C(=O)NCCCN2CCOCC2)o1	0	0	0	0	0[11.4 µM]	0
CCN1C(=O)[C@H]2[C@H]3[C@H](O)[C@H](O)C/C(=N/OCC(C)C)[C@@H]3CC[C@@H]2C1=O	-	0[11.4 µM]	-	0[11.4 µM]	0[11.4 µM]	0[11.4 µM]
CC[C@H](NC(C)C)[C@H](O)c1ccc(O)c(O)c1	0	0	-	0	?	0.25µM
C=CC(C1=CC(=O)C(OC)=CC1=O)c1ccc(O)cc1 (stereo not drawn)	-	25.1µM	-	-	-	-
C[C@@]12CC[C@@H]3[C@H](CCC4=CC(=O)CC[C@]43C)[C@@H]1CC[C@@H]2C(=O)Cn1cnc2c(=S)nc[nH]c21	0[11.4 µM]	0[11.4 µM]	-	0[11.4 µM]	0[11.4 µM]	0[11.4 µM]
Cc1cc(C(=O)CSc2nc3ccccc3[nH]2)c(C)n1C	0	0	-	16µM	0	0
CS(=O)(=O)N(CC(=O)NCCSc1ccc(Cl)cc1)c1ccc2c(c1)OCO2	0	0	0	0	0	0
O=C(CCCSc1nc(-c2ccco2)cc(C(F)(F)F)n1)Nc1ccc2c(c1)OCO2	25.1µM	0	0	0	0	0
SMILES	Tau fil binding	ALOX15 inhib	PK Bst	FLuc inh	TSHR agonist	HEK293 cAMP ctrl
CC(=O)n1c(COS(C)(=O)=O)nc2ccccc21	0[11.4 µM]	0[11.4 µM]	-	0[11.4 µM]	0[11.4 µM]	0[11.4 µM]
Cc1nc2c(c(=O)n1Cc1ccccc1Cl)c1nc3ccccc3nc1n2Cc1ccco1	16µM	?	0	0	?	?
CCNc1ncc2nc(CCc3ccccc3)c(=O)n(CCC#N)c2n1	0	0	-	0[11.4 µM]	?	?
COc1ccc(-c2nc(N)nc(C)c2Oc2ccccc2Br)c(O)c1	0	0	1.9	0	-	0
c1cncc(-c2nc(-n3ccnc3)c3ccccc3n2)c1	0	0	-	0[2.29 µM]	0	0
Cc1cc(OCCCCCNCCO)cc(C)c1Cl	2.5µM	0[11.4 µM]	-	0	0[11.4 µM]	0[11.4 µM]
CCOCC(=O)N1CCc2ccccc21	0	0	0	0	0	0
COc1cccc(-c2nc(NCc3cccnc3)c3ccccc3n2)c1	0	0	-	0[2.29 µM]	32µM	0
COC(=O)[C@@]1(Cc2ccccc2)[C@H]2c3cc(C(=O)N(C)C)n(CCO)c3C[C@H]2CN1C(=O)c1ccccc1	0	-	-	-	0	0
NS(=O)(=O)c1ccc(NCc2nc3ccccc3[nH]2)cc1	0[11.4 µM]	0[11.4 µM]	-	0[11.4 µM]	0[11.4 µM]	0[11.4 µM]
c1ccc(-c2cc3c(-n4cccc4)ncnc3o2)cc1	0	0	0	0	?	20µM
CC[C@@]12CCCN3CCc4c(n(c5ccccc45)C(=O)C1)[C@H]32	?	0[11.4 µM]	-	0[11.4 µM]	?	?
Cn1c(C(=O)N(Cc2ccccc2)Cc2cccs2)cc2sccc21	0	0	0	0	?	16µM
O=C(c1ccco1)[C@@H]1[C@@H]2C(=O)N(c3ccc(Br)cc3)C(=O)[C@@H]2C2c3ccccc3C=CN21 (stereo partly drawn)	0	0	7.2	0	0	0
Cc1ccc2ccccc2c1COC(=O)c1nonc1N	0	0	0	0	?	16µM
COc1ccc(C(=O)Oc2ccc(C(C)=O)cc2)c(OC)c1	0	0	-	16µM	0	0
Cc1ccc(NCN2C(=O)C3C4C=CC(C4)C3C2=O)cc1 (stereo not drawn)	0[11.4 µM]	0[11.4 µM]	-	0	0[11.4 µM]	0[11.4 µM]
COC(=O)c1ccc(=O)n(Cc2ccc3c(c2)OCO3)c1	-	-	0	0	-	-
CCC(C(=O)N1CCN(c2cccc(Cl)c2)CC1)c1ccccc1 (stereo not drawn)	0	0	-	0	?	25µM
COc1ccc2nc3c(cc2c1)Cc1ccccc1-3	?	-	-	-	?	25.1µM
Cc1ccc(OCC(O)Cn2c(=N)n(CCN3CCOCC3)c3ccccc32)cc1 (stereo not drawn)	0	0	0	0	?	20µM
NNC(=O)CCc1ccc2ccc3ccccc3c2c1	0[11.4 µM]	0[11.4 µM]	-	0[11.4 µM]	0[11.4 µM]	0[11.4 µM]
N#Cc1c(-c2ccccc2)cc(-c2ccco2)c(C#N)c1N	0	7.9µM	-	0	0	0
CC(C)(C)OC(=O)[C@H]([C@@H]1N[C@@H](C(=O)O)C(C)(C)S1)N1C(=O)c2ccccc2C1=O	0[11.4 µM]	0[11.4 µM]	-	0[11.4 µM]	0[11.4 µM]	0[11.4 µM]
c1ccc(CNc2nc(-c3cccnc3)nc3ccccc23)cc1	0	0	-	0[2.29 µM]	?	?
SMILES	Tau fil binding	ALOX15 inhib	PK Bst	FLuc inh	TSHR agonist	HEK293 cAMP ctrl
COC(=O)c1c(C(=O)OC)c2n(c1C)Cc1ccccc1C2	0	7.9µM	-	0	0	0
COc1ccc(C=Nc2c(O)ccc3ccccc23)cc1OC	4µM	0[11.4 µM]	-	?	0[11.4 µM]	0[11.4 µM]
O=C(NCCN1CCN(c2ccccc2)CC1)c1cccn2c(=O)c3cc(Cl)ccc3nc12	16µM	0	0	0	?	?
COc1cccc(C(=O)Nc2nc(-c3ccc(S(=O)(=O)N4CCOCC4)cc3)cs2)c1	0	0	0	0	?	?
c1ccc(C2Nc3ccccc3-c3nc4ccccc4n32)nc1 (stereo not drawn)	-	-	?	3.98µM	-	-
COc1ccc(C(=O)c2ccccc2O)c(O)c1	0	?	-	0	0	0
CCNc1ncc2ncc(=O)n(Cc3ccc(F)cc3)c2n1	0	0	-	0[11.4 µM]	?	?
O=c1n(Cc2cc3c(cc2Cl)OCO3)c(=O)n2n1CC[C@H]1/C(=N\OCc3ccccc3)[C@H]3O[C@@H]3[C@@H](O)[C@@H]12	-	0[11.4 µM]	-	0[11.4 µM]	0[11.4 µM]	0[11.4 µM]
CCn1c(SCC(=O)N2c3ccccc3Sc3ccccc32)nc2c1c(=O)n(C)c(=O)n2C	0	0	0	0	20µM	0
CCOC(=O)C1=C(c2ccccc2)NC(=O)NC1c1ccc(OCC#N)c(OC)c1 (stereo not drawn)	0	0	0	0	0	0
